Hit rate of the full screen: of about 410,000 compounds, about 18,000 (4.4%) were called active. About 7% were inconclusive and are not listed. The sample as a whole holds a higher share of actives than the screen did. Unmarked numbers belong to inactive results. No stated cut-off is given here; in the data, active means activity change below about -60%; inconclusive means no clear call, values can overlap the other calls; inactive means above about -39%.
On the % scale 0 is the no-effect control and ±100 the full control effect.

This experiment can be described thus: qHTS Assay for inhibitors of the human cytomegalovirus (HCMV). The following applies: HFF cells, HCMV-luciferase reporter, 72 h; at 57.5 µM; stronger effect = lower value. From the text:
NCGC Assay Overview: Infection with human cytomegalovirus (HCMV) continues to pose significant threats for pregnant women and immunocompromised hosts. HCMV causes serious morbidity and mortality in transplant recipients, and congenital HCMV is the leading infectious cause of mental retardation and deafness in children. In the 1990s, the annual costs associated with the disease burden of congenital CMV were estimated at around $2 billion. A HCMV vaccine is not available yet and HCMV therapies result in intolerable side effects and emergence of drug resistant viruses. […] Towards this goal we have developed and characterized a luciferase HCMV reporter that was initially used in 96 well plates and then optimized to 1536-well plates for utilization in screening of the MLSMR collection, the NGCG diversity collection and the NCGC Pharmaceutical Collection of approved and investigational drugs.
NCGC Assay Protocol Summary:
This is a cell-based assay for HCMV inhibition in HFFs cells. The screening used 2 compound doses and the HCMV-luciferase at MOI of 1 PFU/cell. Cells were treated and infected with HCMV. At 72 h post infection cell lysates were collected and luciferase activity was determined using the Glomax-Multi + Detection System (Promega, Madison, WI). Data were normalized to the controls for basal activity (buffer only) and known HCMV inhibitors Salinmoycin.
1536-well assay protocol for the assay:
(1) Add 3 ul CMV/HFF cell culture. 1000 cells/well in DMEM nirmal media.
(2) Incubate 16 hr at 37C.
(3) Add 23 nl control compound, 10uM of Salinomycin.
(4) Add 23 nl compounds in DMSO solution.
(5) Add 3 ul CMV suspension. Final 1 puf/ul, Virus stock 2000pfu/ul
(6) Incubate 72 hrs at 37C.
(7) Add 4 ul OneGlo Luc Reagent.
(8) Incubate 5 min at room temperature.
(In qHTS, concentration-response curves come from the screen itself.)
In the case of `COc1cn(CC(=O)Nc2cccc(C)c2C)c(CN2CCCCC2)cc1=O`, the activity change, negative = inhibition was 6.56%.
As for `O=C(NCc1nnc(SCC(=O)N2CCC(Cc3ccccc3)CC2)o1)c1ccco1`, the activity change, negative = inhibition is -25.7%.
For the compound `CCOC(=O)c1c(C)[nH]c(CCC(=O)NCCCN2CCN(c3cccc(Cl)c3)CC2)c1C`, the activity change, negative = inhibition is -37.8%.
With `Cn1cnc(S(=O)(=O)Nc2ccc3c(c2)OCCO3)c1`, the activity change, negative = inhibition is 30.3%.
In the case of `Cc1noc(C)c1CSCC(=O)N(CCC(C)C)c1c(N)n(Cc2ccccc2)c(=O)[nH]c1=O`, the activity change, negative = inhibition is 4.61%.
Next, `Cc1ccc(NC(=O)CN(C)C(=O)c2ccc(Cl)c(S(=O)(=O)NCc3ccco3)c2)cc1`: -35%; `CCOC(=O)C1CCN(C(c2ccc(F)cc2)c2sc3nc(-c4ccco4)nn3c2O)CC1` (stereo unspecified): 2.65%.
Next, `COc1ccc(-c2cc(-c3ccccc3)nc3c2COc2ccc(Cl)cc2-3)cc1`: 9.57%; `CC(C)(C)Nc1nc(-c2ccccn2)nc2ccccc12`: -100% (active); `CCc1nn(CC(=O)N2CCN(c3cccc(C(F)(F)F)c3)CC2)c(=O)c2cc3occc3n12`: -6.95%.
In the case of `CC(Oc1ccc2ccccc2c1)C(=O)NNC(=S)NC(=O)c1ccco1` (stereo unspecified) it was -3.96%; in that of `CC1CN(CCOc2ccccc2[N+](=O)[O-])CC(C)O1` (stereo unspecified), -21.7%; in that of `CCCOc1ccc(Cc2c(Cl)nc(SC)nc2NC)cc1`, -93.9% (active).
As for `Cn1c(N)c(C(=O)COC(=O)c2ccc3ccccc3c2)c(=O)n(C)c1=O`, the activity change, negative = inhibition is 7.39%.
Next, `COC(=O)[C@@]1(C#N)CC(=O)N([C@@H](C)c2ccccc2)[C@H]1c1ccccc1`: -35.4%; `Cn1c(=O)nc2n(-c3ccc(Br)cc3)c3cccc(Cl)c3cc-2c1=O`: -1.09%.
On to `C[C@@H]1CC[C@@]2(OC1)O[C@H]1C[C@H]3[C@@H]4CC=C5C[C@@H](O)[C@H](O)C[C@]5(C)C4CC[C@]3(C)[C@H]1[C@@H]2C` (stereo partly specified), for which the activity change, negative = inhibition is -70.9% (active).
In the case of `CCOC(=O)c1ccc(NC(=O)C2CC(=O)N(c3ccc(C(C)C)cc3)C2)cc1` (stereo unspecified) it was 46.5%; in that of `O=C(CCc1cn(Cc2ccc(F)cc2)c2ccccc12)NC1CCCCC1`, 4.53%.
Next, `O=C(CN1CCN(c2ccc(Cl)cc2)CC1)c1ccccc1`: -68.8% (active).
Next, `O=C1OCC2=C1C(c1ccc(Cl)cc1)c1cc3c(cc1O2)OCO3` (stereo unspecified): 37.6%.
For the compound `CCOC(=O)c1ccc(NC(=O)c2csc3c2CCCCC3)cc1`, the activity change, negative = inhibition was 26.3%.
Next, `COc1ccc(C(CNCC(=O)Nc2ccccc2F)N(C)C)cc1` (stereo unspecified): 8.02%; `O=C(CC1Oc2ccc(Cl)cc2NC1=O)NCc1ccccc1` (stereo unspecified): -7.24%; `O=C(c1ccc(Cl)cc1)N1N=C(c2ccccn2)CC1(O)C(F)(F)F` (stereo unspecified): -98.8% (active).
Consider `COc1ccc(/C=C/C(=O)Nc2ccc(C)cc2)cc1S(=O)(=O)N1CCOCC1`, for which the activity change, negative = inhibition is -73.1% (active).
Next, `Cn1c(=O)c2c(SCC(=O)N3CCc4ccccc43)nc(-c3ccc(Cl)cc3)nc2n(C)c1=O`: 17.9%; `CCn1c2ccccc2c2nnc(N3CCN(c4cc(C)ccc4C)CC3)nc21`: -34%; `CC(C)(C)OC(=O)N1CCC(c2c(C(=O)Nc3ccc4c(c3)OCO4)cnn2-c2ccccc2)CC1`: -8.71%.
In the case of `Cc1ccc(CN(C(=O)c2ccccc2[N+](=O)[O-])c2ccccn2)cc1` it was 3.28%; in that of `COc1ccccc1NC(=O)C1CCCN1S(=O)(=O)c1ccc(Cl)cc1` (stereo unspecified), 0.0905%; in that of `O=C(C(=O)N1CCN(c2ccccc2)CC1)c1ccc2c(c1)OCO2`, -64.4% (active).
In the case of `Cc1ccc(-n2c(C)nnc2SCC(=O)NC2CC2)cc1` it was 17.2%.
Consider `COc1ccc(NS(=O)(=O)c2cccc(C(=O)NCCc3ccc(S(N)(=O)=O)cc3)c2)cc1`, for which the activity change, negative = inhibition is -1.91%.
Next, `CCOC(=O)C(O)(c1ccc(NC(=O)c2ccco2)c(OC)c1)C(F)(F)F` (stereo unspecified): 8.29%; `CN(C)CCNC(=O)Cc1ccc([N+](=O)[O-])cc1`: -3.93%; `Cc1c(C)n(Cc2ccc(Cl)cc2)c2ccc(C(=O)N3CCN(c4ccccc4F)CC3)cc12`: 0%.
For `Cc1ccc(SCC(=O)Nc2ccc3oc(-c4ccccc4F)nc3c2)cc1`, the activity change, negative = inhibition is 68.8%.
In the case of `CN(CCNC(=O)c1cc2c(-c3ccccc3F)nn(C)c2s1)C1CCCCC1`, the activity change, negative = inhibition was -6.98%.
Regarding `CC(=O)c1ccc(S(=O)(=O)NCCC(=O)N2CCN(c3ccccn3)CC2)cc1`, the activity change, negative = inhibition was 60.8%.
In the case of `CCCC12CN3CC(C)(CN(C1)C3c1ccccc1Cl)C2=O` (stereo unspecified) it was 1.49%.
Next, `COc1ccccc1NC(=O)c1sc2nc(C)c(C(=O)Nc3ccc(Cl)cc3)c(-c3ccc(Br)cc3)c2c1N`: -104% (active); `O=C(c1ccc2c(c1)N(Cc1ccccc1)C(=O)c1ccccc1S2(=O)=O)N1CCCC1`: -21.3%.
In the case of `CCOC(=O)C1CCCN(C(=O)c2sc3nc(C)nc(N4CCOCC4)c3c2C)C1` (stereo unspecified) it was -14%; in that of `COc1ccc(C(=O)N2CCCC(C(=O)c3ccccc3OC)C2)cc1OC` (stereo unspecified), -10.3%.
With `CC(=O)NC(c1ccccc1)c1nc(-c2ccccc2C)cs1` (stereo unspecified), the activity change, negative = inhibition was -25.4%.
In the case of `CCCN(C(=O)Cn1cc(S(=O)(=O)N2CCN(c3ccccc3F)CC2)c2ccccc2c1=O)c1cccc(C)c1` it was -13.9%; in that of `CCN(CC)P(=O)(/C(Cl)=C\Nc1c(C)n(C)n(-c2ccccc2)c1=O)N(CC)CC`, 54%.
Next, `Cc1ccc2c(c1)N(S(=O)(=O)c1cc(-c3cc(C)no3)ccc1C)CCO2`: -81.3% (active).
In the case of `COc1ccc(-c2nc(S(=O)(=O)c3ccccc3)c(N3CCCCC3)o2)cc1` it was -14.3%; in that of `COc1ccc(NC(=O)CSc2nc3ccccc3[nH]2)cc1`, 2.79%.
Consider `O=C(OC1CCCCC1=O)c1cccc(S(=O)(=O)NCc2ccccc2)c1` (stereo unspecified), for which the activity change, negative = inhibition was -28.2%.
Next, `CCN(CC(=O)Nc1c(F)cccc1F)C(=O)CN1c2cccc3cccc(c23)S1(=O)=O`: -81.2% (active); `CC(=O)OC1=C(C(C)=O)N(Cc2ccccc2)S(=O)(=O)c2ccccc21`: 3.57%.
Next, `CC(C)c1ccc(O)c(CN2CCN(c3ccccc3)CC2)c1`: 12.7%; `CCOC(=O)c1scc(-c2ccc(C)cc2)c1S(=O)(=O)Nc1cc(C)ccc1C`: -16.6%; `CCOC(=O)c1c(C)[nH]c(C)c1C(=O)COC(=O)/C=C/c1cccc([N+](=O)[O-])c1`: -7.36%.
Next, `CCCCNC(=O)CSc1nc2cc3c(cc2c(=O)n1CCCCCC(=O)NCc1ccc2c(c1)OCO2)OCO3`: 25.2%; `COc1ccc(CNC(=O)CSc2n[nH]c(-c3ccc(F)cc3)n2)cc1`: 19.4%.
As for `Cc1ccc(C(=O)Nc2ccccc2F)cc1S(=O)(=O)N1CCOCC1`, the activity change, negative = inhibition was 31.5%.
As for `CCOC(=O)[C@H]1[C@H]2COc3ccc(Br)cc3[C@@H]2N2C(=O)CN(C)C(=O)[C@@]12C`, the activity change, negative = inhibition is 4.78%.
Next, `CC1=NN(C(=O)CCCc2ccccc2)C(O)(C(F)(F)F)C1` (stereo unspecified): -24.1%.
Next, `COc1ccc(OCC(=O)Nc2cc(C)c(Cl)cc2OC)c([N+](=O)[O-])c1`: -64.3% (active); `COC(=O)[C@@]1(Cc2ccc(F)cc2)[C@H]2c3cc(C(=O)N4CCCC4)n(C[C@H](O)CO)c3C[C@H]2CN1C(=O)c1ccccc1`: 5.98%; `CCOc1ccc(Br)cc1S(=O)(=O)Nc1cccc(S(=O)(=O)N(CC)CC)c1`: 14.1%.
In the case of `COc1ccc(C)cc1N(CC(=O)N1CCC(C)CC1)S(=O)(=O)c1ccc(C)cc1` it was -13.7%.
In the case of `Cc1cccc(OCC(=O)Nc2ccc(C(=O)O)cc2NC(=O)COc2cccc(C)c2)c1`, the activity change, negative = inhibition is -3.05%.
Next, `O=C(CNCc1ccc(Cl)cc1)Nc1cccc(C(=O)O)c1`: -4.42%; `Cc1oc2ncnc(N3CCOCC3)c2c1C(=O)NCCc1ccccc1`: -27.7%.
Next, `Oc1ccccc1-c1nc2ccc(Cl)cn2c1Nc1ccc2c(c1)OCCO2`: -5.59%.
Next, `CCCCCCc1cc2cc(-c3nnc(-c4ccccc4)o3)c(=O)oc2cc1O`: -100% (active).
Turning to `COc1ccccc1NC(=O)COc1ccc(C(=O)OCC(=O)N(C(C)C)C(C)C)cc1OC`, the activity change, negative = inhibition was -9.98%.
With `CCCN(CCC)CCNC(=O)c1ccc2c(c1)NC(=O)C(CS(=O)(=O)Cc1cccc(Br)c1)N2` (stereo unspecified), the activity change, negative = inhibition is -22.3%.
For `COc1ccc(N2CC(C(=O)NCCN3C(=O)S/C(=C\c4cccnc4)C3=O)CC2=O)c(OC)c1` (stereo unspecified), the activity change, negative = inhibition was 24.9%.
Take `O=C(CN1C(=O)CCn2nc(-c3ccccc3)cc21)NCc1ccccc1`: the activity change, negative = inhibition was 6.04%.
Next, `S=C(NCc1ccc(Cl)cc1)NC12CC3CC(CC(C3)C1)C2`: -100% (active).
On to `CC1CCN(Cc2nc3c(c(=O)n(C)c(=O)n3C)n2CCc2ccccc2)CC1`, for which the activity change, negative = inhibition was -62.3% (active).
Next, `O=C(COc1ccc(Cl)cc1)Nc1ccccc1OCc1cc(=O)n2ccccc2n1`: 47.7%.
In the case of `CCOc1ccccc1N(CC(=O)NC1CCCCC1)C(=O)CCCC(=O)Nc1ccccn1` it was -7.08%; in that of `O=c1oc2ccccc2cc1-c1csc(Nc2ccc(O)cc2)n1`, -87.2% (active).
In the case of `CCOC(=O)N1CCN(C(=O)CSc2nc(C)nc3c2c(=O)n(C)c(=O)n3C)CC1` it was -22.5%; in that of `Cc1cc(C(=O)NC2CC(C)(C)Cc3c2cnn3-c2ccccc2)n[nH]1` (stereo unspecified), -4.62%.
On to `CN(C)C(CNC(=O)c1cccc(S(=O)(=O)N2CCc3ccccc3C2)c1)c1ccccc1` (stereo unspecified), for which the activity change, negative = inhibition was 6.73%.
Next, `C=CCSC1=C(C#N)C(c2cc(Br)c(O)c(OC)c2)CC(=O)N1` (stereo unspecified): -10.5%.
In the case of `CCCCCc1c(-c2ccc(OC)c(OC)c2)ncn1CCc1ccccc1OC` it was -102% (active).
In the case of `CC(C)N(C(=O)Cn1c(SCC(=O)N2CCN(c3ccccc3)CC2)nc2ccccc21)C(C)C` it was -20.6%.

The values above are taken from PubChem BioAssay AID1259415 (National Center for Advancing Translational Sciences (NCATS), 2018).
